Source: PubChem (National Center for Advancing Translational Sciences (NCATS))
LmPK inhibitor: qHTS Assay for Inhibitors of Leishmania Mexicana Pyruvate Kinase (LmPK) | Potency, µM (titrated, usually from 57.5 µM), most hits filed as inhibitors | actives 0.37% (n = 290,000) | AID 1721, 2009 | purified LmPK, Kinase-Glo ATP luminescence, 1 h
Target sequence (Q27686 whole entry, looked up): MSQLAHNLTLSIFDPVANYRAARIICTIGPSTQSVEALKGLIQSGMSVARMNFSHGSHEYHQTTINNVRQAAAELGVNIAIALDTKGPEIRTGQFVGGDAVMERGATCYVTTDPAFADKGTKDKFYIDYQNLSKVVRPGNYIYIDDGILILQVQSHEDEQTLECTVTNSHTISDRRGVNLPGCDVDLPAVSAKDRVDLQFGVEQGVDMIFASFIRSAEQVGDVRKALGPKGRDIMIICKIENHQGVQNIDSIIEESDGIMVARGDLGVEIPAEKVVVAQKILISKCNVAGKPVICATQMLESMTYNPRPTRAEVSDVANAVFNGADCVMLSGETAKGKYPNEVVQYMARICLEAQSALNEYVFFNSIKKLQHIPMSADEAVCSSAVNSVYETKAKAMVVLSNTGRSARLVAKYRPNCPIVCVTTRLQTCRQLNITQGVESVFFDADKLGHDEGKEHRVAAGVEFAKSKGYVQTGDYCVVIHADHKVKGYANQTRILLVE
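qHTS format; LmPK 0.1 nM; substrates PEP 0.5 mM and ADP 0.1 mM. One-hour room-temperature incubation, then coupled luciferase luminescence; 0.5 nM enzyme wells mark activation.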
Shiga inhibitor: A qHTS for Small Molecule Inhibitors of Shiga Toxin | Vero cells, Shiga toxin protein synthesis inhibition reporter | inhibition, % at 38.7 µM | actives 9.2% (n = 290,000) | AID 2315, 2010; in the data active = inhibition mostly above about 28%, no sharp cut-off; inactive = mostly below about 43%
Giardia FBPA inh: qHTS Assay for Inhibitors of Fructose-1,6-bisphosphate Aldolase from Giardia Lamblia | AID 2451, 2010 | Potency, µM (series often up to 59.6 µM), most hits filed as inhibitors | actives 0.71% (n = 290,000) | purified Giardia FBPA; note: nearly all actives have a fitted effect of over 55% in size
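Giardia FBPA (40 nM reagent) was preincubated 10 min at RT with compound (up to 57.5 uM final), then substrate plus GAPDH/TPI/NAD/arsenate coupling system with diaphorase/resazurin was added; resorufin fluorescence (525/598 nm) was read after 20 min.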
Sm TGR inh: qHTS Assay for the Inhibitors of Schistosoma Mansoni Peroxiredoxins. purified TGR, DTNB reduction, TNB absorbance 405 nm. Potency, µM (top dose mostly 114 µM), actives largely listed as inhibitors. actives 3% (n = 360,000). AID 485364, 2010; note: nearly all actives have a fitted effect of over 60% in size
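Kinetic colorimetric format: TGR-catalysed, NADPH-driven DTNB reduction monitored via TNB absorbance. Enzyme dispensed at 20 nM; compound exposure 15 min at room temperature before reaction start.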
Tb PYK inh: qHTS of Trypanosoma Brucei Inhibitors | pyruvate kinase (Trypanosoma brucei), Q57TT1 | actives 0.12% (n = 410,000) | Potency, µM (series often up to 76.8 µM), actives largely listed as inhibitors | TbPYK enzyme, Kinase-Glo Plus ATP luminescence, 45 min; note: nearly all actives have a fitted effect of over 50% in size
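Screened from lowest to highest concentration, compounds were pinned into TbPYK/substrate mixtures, and ADP (130 uM final) was added. Plates sat at room temperature for 45 min prior to Kinase-Glo Plus detection by luminescence.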
Cycloheximide cs: Cycloheximide Counterscreen for Small Molecule Inhibitors of Shiga Toxin; cell reporter, cycloheximide protein synthesis inhibition counterscreen; max response, %; actives 12% (n = 300,000); in the data active = max response mostly above about 13%, no sharp cut-off; inactive = mostly below about 14%; note: read at 38.3 µM for the half of the compounds with a filed dose
Numbers stand for hits. Many of the other results were omitted from the sample, so hits are more common in it than they were. Unless noted, calls come from the whole dose curve; as a rule, active = well fitted curve in the direction sought with a large enough effect; inconclusive = small, poorly fitted or top-dose-only effect, or another doubt; inactive = no such curve, though single readings can be large; an effect the other way counts as inactive or inconclusive.

For O=C(COC(=O)c1ccccc1NC(=O)c1ccccc1)c1cccc([N+](=O)[O-])c1 the results were LmPK inhibitor inactive, Shiga inhibitor inactive, Giardia FBPA inh inactive, Sm TGR inh inactive, Tb PYK inh inactive and Cycloheximide cs inactive.
Screening COc1ccc(/C=C/C(=O)Nc2ccc(Cl)c(Cl)c2)cc1 returned Sm TGR inh inactive and Tb PYK inh inactive.
Screening Cc1ccc(OCCN2C(=O)c3ccccc3C2=O)cc1 returned LmPK inhibitor inactive, Shiga inhibitor 108, Giardia FBPA inh inactive, Sm TGR inh inactive, Tb PYK inh inactive and Cycloheximide cs 31.
`COc1ccc(-c2csc(NC(=O)c3ccc(C(C)(C)C)cc3)c2C(=O)O)cc1` gave Tb PYK inh inactive.
CCC(Sc1nc2ccccc2c(=O)[nH]1)C(=O)Nc1ccc(C(C)=O)cc1 (configuration not stated) was read as LmPK inhibitor inactive, Shiga inhibitor 59, Giardia FBPA inh inactive, Sm TGR inh inactive, Tb PYK inh inactive and Cycloheximide cs 32.
`CC(C)=CC(=O)Nc1ccc(Cl)cc1` gave LmPK inhibitor inactive, Shiga inhibitor 55, Giardia FBPA inh inactive, Sm TGR inh inactive, Tb PYK inh inactive and Cycloheximide cs 54.
CC(C)c1ccc(/C=N/N2CCN(c3ccccn3)CC2)cc1 was read as LmPK inhibitor inactive, Shiga inhibitor 43, Giardia FBPA inh inactive, Sm TGR inh inactive, Tb PYK inh inactive and Cycloheximide cs 21.
`CN(C)C(=O)CSc1nnc(C23CC4CC(CC(C4)C2)C3)o1` gave LmPK inhibitor inactive, Shiga inhibitor inactive, Giardia FBPA inh inactive, Sm TGR inh inactive, Tb PYK inh inactive and Cycloheximide cs 15.
For Cc1ccc2ncccc2c1 the results were Sm TGR inh inactive and Tb PYK inh inactive.
CCCCC(=O)Nc1cccc(-c2cn3ccsc3n2)c1 was read as LmPK inhibitor inactive, Shiga inhibitor 47.3, Giardia FBPA inh inactive, Sm TGR inh inactive, Tb PYK inh inactive and Cycloheximide cs 34.3.
For Cc1cc(C(=O)Nc2ccc(F)c(Cl)c2)on1 the results were LmPK inhibitor inactive, Shiga inhibitor inactive, Giardia FBPA inh inactive, Sm TGR inh inactive, Tb PYK inh inactive and Cycloheximide cs 19.
Screening CCOC(=O)Nc1cc(Br)c2c(c1)OCCO2 returned LmPK inhibitor inactive, Shiga inhibitor inactive, Giardia FBPA inh inactive, Sm TGR inh inactive, Tb PYK inh inactive and Cycloheximide cs 33.6.
`COc1ccc(/C=N/Nc2nc3ccccc3c(=O)n2-c2ccccc2)cc1OC` gave LmPK inhibitor inactive, Shiga inhibitor inactive, Giardia FBPA inh inactive, Sm TGR inh inactive, Tb PYK inh inactive and Cycloheximide cs 20.6.
C=CCn1c(SCC(=O)Nc2sccc2C(N)=O)nc2sc(C)c(C)c2c1=O was read as LmPK inhibitor inactive, Shiga inhibitor inactive, Giardia FBPA inh inactive, Sm TGR inh 40µM, Tb PYK inh inactive and Cycloheximide cs inactive.
Cc1cc(C)n(-c2nc(C)c(C)c(=O)n2CC(=O)Nc2cccc([N+](=O)[O-])c2)n1 was read as Sm TGR inh inactive and Tb PYK inh inactive.
For Cc1cc(C)c(OCC(=O)N(Cc2cccc(F)c2)Cc2ccco2)c(C)c1 the results were Sm TGR inh inactive and Tb PYK inh inactive.
Screening S=C(Nc1ccccc1)Nc1ccc2cn[nH]c2c1 returned LmPK inhibitor inactive, Shiga inhibitor 55.1, Giardia FBPA inh inconclusive, Sm TGR inh inconclusive, Tb PYK inh inactive and Cycloheximide cs 46.1.
COc1ccc(N2C(=O)c3ccccc3NC2c2ccc(OC)c(CSc3ccccn3)c2)cc1 (configuration not stated) was read as LmPK inhibitor inactive, Shiga inhibitor inactive, Giardia FBPA inh inactive, Sm TGR inh inactive, Tb PYK inh inactive and Cycloheximide cs 56.
`CC(=O)Nc1nc(-c2ccc([N+](=O)[O-])cc2)cs1` gave LmPK inhibitor inactive, Shiga inhibitor inactive, Giardia FBPA inh inactive, Sm TGR inh inactive, Tb PYK inh inactive and Cycloheximide cs inactive.
For CCN(CC)CCN1C(=O)C(O)=C(C(C)=O)C1c1ccccc1[N+](=O)[O-] (configuration not stated) the results were LmPK inhibitor inactive, Shiga inhibitor inactive, Giardia FBPA inh inconclusive, Sm TGR inh 45µM, Tb PYK inh inactive and Cycloheximide cs inactive.
Screening O=C(Nc1ccnn1C1CCN(CCCc2ccccc2)CC1)c1cccc(F)c1 returned LmPK inhibitor inactive, Shiga inhibitor inactive, Sm TGR inh inactive, Tb PYK inh inactive and Cycloheximide cs inactive.
For CC1CCc2nc(/C(C#N)=C/c3ccncc3)sc2C1 (configuration not stated) the results were LmPK inhibitor inactive, Shiga inhibitor 96.3, Giardia FBPA inh inactive, Sm TGR inh inactive, Tb PYK inh inactive and Cycloheximide cs 38.2.
For Cn1ncc(Br)c1C(=O)N1CCCCCC1 the results were LmPK inhibitor inactive, Shiga inhibitor inactive, Sm TGR inh inactive, Tb PYK inh inactive and Cycloheximide cs inactive.
Screening C/C(N)=C(/C#N)C(=O)CSc1ncnc2ccccc12 returned LmPK inhibitor inactive, Shiga inhibitor inactive, Giardia FBPA inh inactive, Sm TGR inh inactive, Tb PYK inh inactive and Cycloheximide cs inactive.
For CC(=O)N1CCN(c2csc3ccc(Cl)cc3c2=O)CC1 the results were Sm TGR inh inactive and Tb PYK inh inactive.
`Cc1nn(Cc2c(F)c(F)c(F)c(F)c2F)c(C)c1NC(=O)c1cccc(COc2ccc(Cl)cc2)c1` gave LmPK inhibitor inactive, Shiga inhibitor 136, Giardia FBPA inh inactive, Sm TGR inh inactive, Tb PYK inh inactive and Cycloheximide cs 83.
CCN(CC)CCN1C(=O)c2oc3ccccc3c(=O)c2C1c1ccccc1 (configuration not stated) was read as LmPK inhibitor inactive, Shiga inhibitor inactive, Giardia FBPA inh inactive, Sm TGR inh inactive, Tb PYK inh inactive and Cycloheximide cs 35.
O=C(NC(=O)N1CCN(c2ccc(F)cc2)CC1)c1ccccc1 was read as LmPK inhibitor inactive, Shiga inhibitor inactive, Giardia FBPA inh inactive, Sm TGR inh inactive, Tb PYK inh inactive and Cycloheximide cs 20.
For O=C1OC(CC(=O)N(Cc2nnc(-c3ccccc3Cl)o2)C2CC2)c2ccccc21 (configuration not stated) the results were Sm TGR inh inactive and Tb PYK inh inactive.
O=C(CNCCC1=CCCCC1)Nc1ccc(N2CCCCCC2)cc1 was read as LmPK inhibitor inactive, Shiga inhibitor inactive, Giardia FBPA inh inconclusive, Sm TGR inh inactive, Tb PYK inh inactive and Cycloheximide cs 16.
Screening CNC(=S)SCCOc1ccccc1 returned LmPK inhibitor inactive, Shiga inhibitor 101, Giardia FBPA inh inactive, Sm TGR inh inactive, Tb PYK inh inactive and Cycloheximide cs 21.
